Data on 16 molecules can be found in PubChem BioAssay.

The source made the active and inactive calls.

For one experiment, the target named is Albumin (Bos taurus) (UniProt P02769). In words: compounds binding labelled BSA control protein – biochemical, small-molecule microarray, Alexa647 label, 635/667 nm fluorescence, artefact control for SMM control protein annotation, profiling panel (AID 1118).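 Also: score merges 667 nm emission intensity and signal-to-noise per printed compound spot.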 Conditions: BSA-A647 binding, fluorescence 635 nm, higher = more signal.
Experiment [1] can be described thus: probe aXIP binding to arrayed compounds – biochemical, NeuroSMM set, 635/667 nm fluorescence, primary screen (AID 1119).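 Also: probe is the protein aXip251-270 applied at 1 µg/mL to compound-printed slides; binding of probe to printed compounds measured as 667 nm fluorescence plus signal to noise.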 The conditions noted are these: small-molecule microarray, higher = more signal, called active from +8 up or from −8 down.
Experiment [2] is described as follows: probe aNOTCH3 binding on compound microarray – biochemical, small-molecule microarray, 635/667 nm fluorescence, primary screen (AID 1120).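 Also: probe is a biotin-tagged antibody raised against NOTCH3 rather than NOTCH3 protein; score merges spot fluorescence near 667 nm with spot signal to noise.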 Conditions: higher = more signal.
The nature of experiment [3]: probe aNOTCH2 binding on compound microarray – biochemical, small-molecule microarray, 635/667 nm fluorescence, primary screen (AID 1121).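 Also: score merges feature fluorescence read at 667 nm with its signal to noise.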 Conditions: higher = more signal.
Experiment [4] has as its target Carbonic anhydrase 2 (Homo sapiens) (UniProt P00918). The experiment is described as follows: compounds binding carbonic anhydrase 2 – biochemical, small-molecule microarray, Alexa647-labelled CAII, profiling panel (AID 1122). Conditions: CAII-A647 binding fluorescence, higher = more signal.
A short description of experiment [5]: COS7 lysate on small-molecule microarray, probe aHis, 635 nm (AID 1123).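 Also: z-score combines 667nm fluorescence intensity with signal-to-noise per printed compound spot.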 The conditions noted are these: COS7 cell lysate, fluorescence, higher = more signal.
A short description of experiment [6]: probe aLAP1 signal on lysate-treated microarray – cell lysate, small-molecule microarray, COS7 lysate, primary screen (AID 1124).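 Also: lysate comes from COS7 cells expressing LAP1 and is applied at 0.3 µg/mL; score merges spot fluorescence near 667 nm with signal-to-noise over triplicate slides.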 The conditions noted are these: probe aLAP1, fluorescence, higher = more signal.
For a further experiment, the system named is Sam68 (KHDRBS1). The experiment is described as follows: compounds binding KHDRBS1 protein – biochemical, small-molecule microarray, 635 nm fluorescence, primary screen (AID 1125).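 Also: score merges 667 nm channel intensity with signal to noise over triplicate slides.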 Conditions: higher = more signal.
Experiment [7] concerns Chordin-like protein 2 (CHRDL2). The experiment is described as follows: compounds binding chordin-like 2 – biochemical, small-molecule microarray, 635 nm fluorescence, primary screen (AID 1126).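 Also: printed compound slides probed with Chrdl2 protein at 4 µg/mL for 1 h at 4 C; score merges 667 nm emission intensity with signal to noise over three replicate slides.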 Conditions: fluorescence 635 nm, higher = more signal.
For experiment [8], the target named is Concanavalin-A (Canavalia ensiformis) (UniProt P02866). The experiment is described as follows: compounds binding concanavalin A lectin – biochemical, small-molecule microarray, Alexa647 label, 635 nm, artefact control for SMM control protein annotation, primary screen (AID 1127).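 Also: z combines 667 nm emission intensity with signal-to-noise across three replicate slides.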 Conditions: ConA-A647 binding fluorescence, higher = more signal.
Chain of Concanavalin-A (Canavalia ensiformis) (P02866 whole entry, looked up): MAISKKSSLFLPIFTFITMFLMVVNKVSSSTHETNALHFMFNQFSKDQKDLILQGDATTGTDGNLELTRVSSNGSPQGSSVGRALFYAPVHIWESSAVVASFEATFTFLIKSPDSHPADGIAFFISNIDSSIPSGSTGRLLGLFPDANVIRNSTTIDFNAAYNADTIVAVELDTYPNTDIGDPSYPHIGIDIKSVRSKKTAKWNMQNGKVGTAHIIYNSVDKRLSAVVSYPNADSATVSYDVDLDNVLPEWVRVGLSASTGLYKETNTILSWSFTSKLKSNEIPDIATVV

Chain of Albumin (Bos taurus) (P02769 whole entry, looked up): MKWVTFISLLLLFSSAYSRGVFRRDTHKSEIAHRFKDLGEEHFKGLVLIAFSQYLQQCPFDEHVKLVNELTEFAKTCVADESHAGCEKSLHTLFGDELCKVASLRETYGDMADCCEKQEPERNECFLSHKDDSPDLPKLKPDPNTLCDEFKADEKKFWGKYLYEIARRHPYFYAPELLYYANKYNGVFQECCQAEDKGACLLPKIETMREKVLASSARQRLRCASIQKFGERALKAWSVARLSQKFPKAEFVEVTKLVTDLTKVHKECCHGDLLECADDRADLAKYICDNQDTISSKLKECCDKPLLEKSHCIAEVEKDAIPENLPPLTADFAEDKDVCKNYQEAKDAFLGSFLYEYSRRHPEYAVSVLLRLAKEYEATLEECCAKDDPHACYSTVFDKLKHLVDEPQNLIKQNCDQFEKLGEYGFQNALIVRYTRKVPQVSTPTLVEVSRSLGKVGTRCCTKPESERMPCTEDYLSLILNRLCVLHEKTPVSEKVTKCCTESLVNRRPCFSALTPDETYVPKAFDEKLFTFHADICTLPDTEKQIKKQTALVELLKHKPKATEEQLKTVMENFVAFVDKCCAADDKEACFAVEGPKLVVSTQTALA

Turning to `CCOC(=O)[C@H]1C/C=C/C[C@H](C(=O)OCC)C(=O)O[C@H]2[C@@H](OC)O[C@H](CO)[C@@H](OC(=O)c3c(OC)cccc3OC)[C@@H]2OC1=O`, the composite z-score with Albumin (Bos taurus) was 0.0961; in [2], 0.275; in [3], -0.108; in [4] it was 0.512; in experiment [5], 1.66; in experiment [6], 0.47. For the same molecule, the composite z-score in the experiment with Sam68 (KHDRBS1) turned out to be 1.26; in [7] it was 0.83; in experiment [8], 0.932. Further, the composite Z-score in [1] is 0.338 (inactive).
Turning to `N#Cc1ccc(NN2C(C(O)C(c3ccccc3)c3ccccc3)C=CC3C(=O)N(c4ccccc4)C(=O)C32)cc1` (stereo not given), the composite z-score with Albumin (Bos taurus) is 0.983; in experiment [2], 0.673; in experiment [3], 0.11; in experiment [4], 0.407; in experiment [5] it was 2.95; in experiment [6], -0.0751. For the same molecule, the figures for the composite z-score (in the experiment on Sam68 (KHDRBS1); in experiment [7]; in experiment [8]) were 1.3, -0.558 and 1.17, respectively. Besides, in experiment [1], the composite Z-score was -0.442 (inactive).
Take `O=C1c2ccccc2[C@](Cc2ccccc2I)(C(=O)NCCN2CCOCC2)[C@H](c2ccc(CO)cc2)N1C1CCCCC1`: the composite z-score was 0.55 with Albumin (Bos taurus); 0.323 in experiment [2]; -0.052 in experiment [3]; 0.548 in experiment [4]; 1.41 in experiment [5]; 0.382 in experiment [6]. Further, the composite z-score in the experiment with Sam68 (KHDRBS1) stood at 1.31; in [7], 0.67; in experiment [8], 1.15. Further, the composite Z-score in experiment [1] is 0.424 (inactive).
For `[N-]=[N+]=Nc1ccccc1[C@H]1OC(c2ccc(OCCCO)cc2)=N[C@@]1(CCS(=O)(=O)c1ccccc1)C(N)=O`, the composite z-score was determined as 0.485 with Albumin (Bos taurus); 0.264 in experiment [2]; 0.113 in [3]; 0.795 in [4]; 1.43 in experiment [5]; 0.469 in experiment [6]. Also, the composite z-score with Sam68 (KHDRBS1) stood at 1.22; in experiment [7], 0.0869; in experiment [8], 0.868. Also, the composite Z-score in experiment [1] is 0.211 (inactive).
In the case of `CCC[C@@H]1C[C@@]1(CCC)[C@@H](NC(=O)c1ccccc1)c1cccc(Cl)c1`, the composite z-score in the experiment with Albumin (Bos taurus) worked out at 0.941; in experiment [2], 1.38; in experiment [3] it was 0.808; in experiment [4] it was 0.326; in experiment [5], 2.63; in experiment [6], 0.245. Also, the composite z-score stood at 1.33 in the experiment with Sam68 (KHDRBS1), 0.0667 in experiment [7] and 0.954 in [8]. The composite Z-score in experiment [1] is 0.432 (inactive).
For the molecule `[N-]=[N+]=NCc1ccccc1C[C@]1(C(=O)N2CCCCC2)N=C(c2ccc(OCCCO)cc2)O[C@H]1c1ccccc1N=[N+]=[N-]`, the composite z-score was 0.836 in the experiment with Albumin (Bos taurus); 0.194 in [2]; 0.0097 in experiment [3]; 0.593 in [4]; 2.45 in experiment [5]; 0.799 in experiment [6]. Also, the composite z-score in the experiment on Sam68 (KHDRBS1) was 1.33; in experiment [7], -0.518; in experiment [8], 1.1. For the same molecule, in [1], the composite Z-score was -0.602 (inactive).
On to `[N-]=[N+]=NCc1ccccc1[C@@H]1OC(c2ccc(OCCCO)cc2)=N[C@]1(Cc1ccccc1)C(N)=O`, for which the composite z-score was 0.979 in the experiment with Albumin (Bos taurus); 0.526 in experiment [2]; 0.0646 in experiment [3]; 0.783 in [4]; 1.79 in experiment [5]; 0.222 in [6]. Moreover, the results for the composite z-score (in the experiment on Sam68 (KHDRBS1); in experiment [7]; in experiment [8]) were 1.3, -0.692 and 1.16, respectively. Also, in experiment [1], the composite Z-score was -0.791 (inactive).
As for `COc1ccc(C#Cc2ccc3c(c2)[C@]2(C(=O)N3)[C@H](C(=O)NC[C@H](O)c3ccccc3)[C@H]3C(=O)O[C@H](c4ccccc4)[C@H](c4ccccc4)N3[C@@H]2c2ccc(O)cc2)cc1`, the composite z-score was 0.186 in the experiment with Albumin (Bos taurus); 0.0585 in experiment [2]; -0.139 in experiment [3]; 0.566 in experiment [4]; 2.46 in experiment [5]; 0.624 in [6]. The composite z-score in the experiment with Sam68 (KHDRBS1) was 1.29; in experiment [7], -0.0259; in experiment [8] it was 1.13. In addition, the composite Z-score in experiment [1] was 0.658 (inactive).
Consider `COCCOC(=O)N1C(=O)[C@@]2(c3ccccc31)[C@H](C(=O)N1CCc3cc(OC)c(OC)cc3C1)[C@H]1C(=O)O[C@H](c3ccccc3)[C@H](c3ccccc3)N1[C@@H]2c1ccc(OCCO)cc1`, for which the composite z-score in the experiment with Albumin (Bos taurus) was 0.843; in [2], -0.0343; in experiment [3], -0.0903; in experiment [4], 0.486; in [5], 2.59; in [6], 0.953. Further, the figures for the composite z-score (in the experiment on Sam68 (KHDRBS1); in [7]; in [8]) were 1.32, 0.417 and 1.09, respectively. Further, the composite Z-score in [1] is -0.386 (inactive).
`COc1ccc(C#Cc2ccc3c(c2)[C@]2(C(=O)N3)[C@H](c3ccccc3OCCO)N3[C@H](c4ccccc4)[C@H](c4ccccc4)OC(=O)[C@H]3[C@@H]2C(=O)Nc2nc3ccccc3s2)cc1`: the composite z-score with Albumin (Bos taurus) was 0.187; in experiment [2], 1.12; in [3], 0.0559; in experiment [4] it was 0.327; in experiment [5], 0.646; in experiment [6] it was 0.0878. The composite z-score in the experiment with Sam68 (KHDRBS1) turned out to be 1.31; in [7], 0.886; in experiment [8], 0.931. The composite Z-score in experiment [1] is 0.317 (inactive).
Regarding `O=C1c2ccccc2[C@](Cc2ccccc2I)(C(=O)NCCN2CCOCC2)[C@H](c2ccc(CO)cc2)N1Cc1ccccc1Cl`, the composite z-score with Albumin (Bos taurus) is 0.517; in experiment [2] it was 0.223; in experiment [3], 0.385; in experiment [4], 0.652; in experiment [5], 1.82; in [6], 0.754. Moreover, the composite z-score came out at 1.31 in the experiment on Sam68 (KHDRBS1), 0.202 in experiment [7] and 1.17 in experiment [8]. The composite Z-score in [1] is 0.322 (inactive).
As to `CN(C)CCCC[C@@H]1NC(=O)[C@@H]2C[C@H](C(=O)NCCCCCCN)[C@H](c3cccc(OCCO)c3)N2C1=O`, the composite z-score with Albumin (Bos taurus) was found to be 0.839; in experiment [2], 1.07; in experiment [3], 0.308; in experiment [4] it was 0.632; in experiment [5], 3.25; in experiment [6], 0.495. Besides, the values for the composite z-score (with Sam68 (KHDRBS1); in experiment [7]; in experiment [8]) were 1.3, 0.299 and 1.13, respectively. Besides, the composite Z-score in experiment [1] was 0.938 (inactive).
On to `COC(=O)[C@]1(CCC(=O)OC(C)(C)C)N=C(c2ccc(OCCCO)cc2)O[C@@H]1c1ccccc1CN=[N+]=[N-]`, for which the composite z-score with Albumin (Bos taurus) is -0.325; in experiment [2] it was -0.0284; in experiment [3], 0.0059; in [4], 0.675; in [5] it was 1.72; in experiment [6], -0.46. The composite z-score is 0.866 with Sam68 (KHDRBS1), -1.04 in [7] and 0.779 in experiment [8]. Further, in [1], the composite Z-score is -1.26 (inactive).
Take `O=C1C[C@]2(c3ccc([N+](=O)[O-])cc3)C(=O)N(CC(F)(F)F)c3cc(CO)ccc3[C@H]2N1C1CCCCC1`: the composite z-score with Albumin (Bos taurus) was -0.749; in experiment [2] it was -0.125; in experiment [3], -0.112; in experiment [4], -0.634; in experiment [5], 0.0971; in experiment [6] it was 0.206. The composite z-score in the experiment on Sam68 (KHDRBS1) is -0.686; in [7] it was -1.26; in experiment [8], -0.546. The composite Z-score in experiment [1] was -0.0774 (inactive).
On to `COCCCNC(=O)[C@@H]1c2ccccc2C(=O)N(Cc2ccccc2Cl)[C@H]1c1ccc(CO)cc1`, for which the composite z-score is -0.432 in the experiment with Albumin (Bos taurus); -0.147 in experiment [2]; 0.151 in experiment [3]; 0.656 in [4]; 1.72 in [5]; -0.503 in experiment [6]. For the same molecule, the composite z-score in the experiment on Sam68 (KHDRBS1) came out at 0.95; in experiment [7], 0.683; in experiment [8], 0.772. Moreover, in [1], the composite Z-score is -0.129 (inactive).
`CCOC(=O)C1=CC[C@@H](c2ccccc2)N(S(=O)(=O)c2ccc(C)cc2)[C@H]1c1ccccc1C`: the composite z-score in the experiment with Albumin (Bos taurus) came out at 0.767; in experiment [2], 0.183; in [3], 0.103; in [4], 0.743; in [5] it was 0.838; in experiment [6] it was 0.201. Further, the results for the composite z-score (with Sam68 (KHDRBS1); in experiment [7]; in [8]) were 0.841, -0.0352 and 0.705, respectively. Also, in experiment [1], the composite Z-score is -0.663 (inactive).
